The results in this text go back to PubChem BioAssay AID1578 (Sanford-Burnham Center for Chemical Genomics, 2009).

In all, about 290,000 compounds went through this assay and about 3,000 (1%) were called active. Only a selection was taken, and actives are over-represented in it overall. Unmarked numbers belong to inactive results. Rule as the data show it: active = inhibition mostly above about 36% (no sharp cut-off); inactive = mostly below about 34%.

A short description of this assay: inhibition of NOD1-driven NF-kB reporter – cell-based, luminescence, uHTS, primary screen (AID 1578).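 Also: HEK-293T reporter cells stimulated with the NOD1 agonist gamma-tri-DAP.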 The note with it: NOD1-driven NF-kB luciferase reporter cells, at 4 µM, stronger effect = higher value.
Take `O=C(COC(=O)CNC(=O)c1ccc(Cl)cc1)Nc1cccc(S(=O)(=O)N2CCCC2)c1`: the inhibition (usually the relative decrease from the control value, in per cent) is 6.6%.
Under `CN1C(=O)/C(=C/c2cccc(Cl)c2)Sc2ccc(C(=O)NCc3cccnc3)cc21` stands 4.4%; under `CC(=O)Nc1cccc(NC(=O)c2ccc(C(=O)Nc3cccc(NC(C)=O)c3)nc2)c1`, -19.3%; under `CCc1ccc(/C=C/c2c([N+](=O)[O-])c(=O)n(C)c(=O)n2C)cc1`, 22.5%.
Next, `COc1ccc(-c2c(NC(=O)c3ccco3)n(-c3ccccc3)nc(C)c2=O)cc1`: -7.7%; `Cc1cccc(NC(=O)Cc2c(F)cccc2Cl)n1`: -46.6%; `CCc1nc2ccccc2c(C(=O)OCC(=O)Nc2ccc(S(=O)(=O)N3CCOCC3)cc2)c1C`: -22%.
On to `COc1ccccc1CNC(=O)C(C)n1nc(C)n2c(cc3occc32)c1=O` (stereo not given), for which the inhibition is -26.7%.
Under `CCOc1ccc(NC(=O)C2CCCN(S(=O)(=O)c3cnc[nH]3)C2)cc1` (stereo not given) stands -9.3%; under `CCCCCCN(C(=O)CCl)c1ccccc1`, -4.8%.
Next, `COc1ccc(C2CC(c3cccs3)=NN2S(C)(=O)=O)cc1OC` (stereo not given): -25.1%; `C=C(C(=O)c1ccccc1)C(c1ccccc1)C(C)C(=O)c1ccccc1` (stereo not given): 44.3%.
Next, `CCOC1(OCC)C(c2ccc(Cl)cc2)C(C#N)(C#N)C1(OCC)OCC` (stereo not given): -5.8%.
Turning to `CCn1c2ccccc2c2nnc(SCCCn3c(=O)[nH]c4ccccc43)nc21`, the inhibition is -22.4%.
As for `Cc1cc(NC(=O)c2cccnc2)ccc1NC(=O)c1ccco1`, the inhibition is -65.2%.
With `CC1=NN(c2nc(-c3ccc(Cl)cc3)cs2)C(=O)C1`, the inhibition is 46.6%.
In the case of `C=CCOn1c(=O)c(-c2ccc(F)cc2)[n+]([O-])c2ccccc21`, the inhibition is 3.1%.
Under `CC1CC2(CCCC2)Nc2ccc(F)cc21` (stereo not given) stands -2%; under `CC(=O)c1cccc(NC(=O)c2ccc3c(Cl)c4c(nc3c2)CCCC4)c1`, -3.3%; under `CC1=C/C(=N\NC(=S)NCCc2ccccc2)CC(C)(C)C1`, -43.4%.
Next, `CC(C)C(NC(=O)C(C)N1C(=O)c2ccccc2C1=O)c1ccccc1` (stereo not given): -7.4%; `Cc1cc(C(=O)COC(=O)c2ccco2)c(C)n1Cc1ccco1`: 45.8% (active); `O=S1(=O)CCOCCCN1Cc1ccccc1`: -16.6%.
Next, `COc1ccc(-c2c(-c3cc(OC)c(OC)c(OC)c3)noc2C)cn1`: -8.6%; `Cc1ccc2nc(NCC(=O)NN)nc(-c3ccccc3)c2c1`: -11.2%; `COc1ccc(NC(=S)Nc2ccc(N)c([N+](=O)[O-])c2)cc1`: -69.8%.
`Cc1ccc(OC(=O)c2ccncc2)c(C)c1`: the inhibition is -45.8%.
Next, `COc1ccc(/C=N/NC(=O)CSCc2ccc([N+](=O)[O-])cc2)cc1OC`: -10.4%; `O=c1c(Cc2ccccc2)c(O)ccn1C1CCCCCCC1`: -38.2%.
Next, `Brc1ccc(OCc2cn3ccccc3n2)cc1`: -41.6%; `C=CCN=C1NN=C(c2cc(C)n(CC=C)c2C)CS1`: 85.5% (active).
Consider `CC(=O)c1ccc(C(=O)N2CCCC(CO)(Cc3ccccc3C)C2)s1` (stereo not given), for which the inhibition is -39%.
Under `NC1=NC(=O)/C(=C/c2cn(CCC(=O)O)nc2-c2ccc(Cl)cc2)S1` stands -34.5%.
Under `C=CCc1cccc(/C=N/NC(=O)C(=O)Nc2ccc(C)cc2)c1O` stands -24.6%; under `CCOc1ccc(-c2c(C)sc3nc[nH]c(=O)c23)cc1`, -20.6%; under `O=C(N/N=C/c1cccnc1)c1ccc(CN2c3cccc4cccc(c34)S2(=O)=O)cc1`, -27.8%.
Next, `COc1cc(/C=C/c2ccc3c(Br)cc(Br)c(O)c3n2)ccc1O`: 79.9% (active).
On to `COc1ccc(OCc2cccc(C(=O)O)c2)cc1`, for which the inhibition is 102% (active).
Take `N/C(=N/S(=O)(=O)c1ccccc1)c1cccc([N+](=O)[O-])c1`: the inhibition was 2%.
Next, `O=C(O)Cc1sc(-c2ccccc2)nc1-c1ccccc1`: -9.7%.
As to `C=CCNc1sc(C(=O)c2ccccc2)c(N)c1-c1nc2ccccc2s1`, the inhibition was -19.4%.
Under `CN1C(=O)C(C)(C)c2cc(S(=O)(=O)NCCc3ccc(Cl)cc3)ccc21` stands -14.4%.
Next, `COCCCN=C1NN=C(c2cc(C)n(Cc3ccco3)c2C)CS1`: -8.2%.
Under `Cc1sc2ncnc(N3CCN(Cc4ccccc4)CC3)c2c1-c1ccccc1` stands 43.2%.
Consider `Cc1ccc(C(=O)Nc2cc3ccccc3oc2=O)cc1`, for which the inhibition was 85.5% (active).
Next, `O=C(CSc1ncccc1C(=O)O)NC1CCCCC1`: -47.1%; `Cc1ccccc1CN1CCC(n2nccc2NC(=O)c2cccnc2)CC1`: -23.7%; `CCC(SC1=NCCS1)C(=O)Nc1nnc(-c2ccccc2OC)s1` (stereo not given): -17.6%.
As to `COc1ccc(N(CC(=O)NCc2ccco2)C(=O)CCC(=O)Nc2nccs2)c(OC)c1`, the inhibition is -20.5%.
Under `Cc1ccc(C(=O)Nc2cccc(C(=O)NCc3ccccc3)c2)cc1` stands -41.3%; under `CCc1nccn1S(=O)(=O)c1cc(OC)c(Cl)cc1OC`, -4.5%; under `Fc1ccccc1COc1ccc(Br)cc1CNCc1cccnc1`, -5%.
For `O=[N+]([O-])c1ccc(Nc2ccccc2)c2nonc12`, the inhibition was -7.4%.
Under `C=CCN(c1nc(C)c(Br)c(OC)n1)S(=O)(=O)c1ccc(C)cc1` stands -14%.
Next, `Cc1ccc2sc(N(CCCN(C)C)C(=O)CCS(=O)(=O)c3ccccc3)nc2c1C`: -27%; `COc1ccc(NC(=O)CSc2nn3c(=O)c(C)nnc3s2)cc1`: -19.6%; `O=C(CN1CCCCC1)Nc1cccc(Oc2ccccc2)c1`: -5.2%.
Next, `COc1ccc(NC(=O)CN(c2ccc(OC)cc2)S(=O)(=O)c2c(C)nn(C)c2C)cc1`: -15.1%; `CCCN(CCC)c1ncnc2c1cnn2-c1ccc(OC)cc1`: -46.4%.
With `CCc1cc2c3c(c1)C1(C(=O)N3C(C)(C)C=C2C)C(C#N)=C(N)Oc2[nH]c(=O)[nH]c(=O)c21` (stereo not given), the inhibition was 54.6% (active).
Under `CCOC(=O)c1cc(C)n(-c2c(C)n(C)n(-c3ccccc3)c2=O)c1C` stands -12.8%; under `C/C(=N\NC(=O)COc1ccc(C(C)(C)C)cc1)c1ccc(-n2ccnc2)cc1`, -48%.
Next, `O=C(Nc1nc(-c2nc3ccccc3s2)cs1)c1ccc(S(=O)(=O)N2CCOCC2)cc1`: 47.5%.
Under `COc1ccc(-c2cc(C(F)(F)F)nc(S(=O)(=O)CCCC(=O)Nc3cc(C)on3)n2)cc1OC` stands 32.1%; under `O=c1c2nnn(-c3cccc(F)c3)c2ncn1Cc1ccccn1`, -4.3%.
`COC(=O)C(C)(C)ONC(=O)Nc1ccc([N+](=O)[O-])cc1`: the inhibition is -7%.
Under `O=C(O)c1cc(S(=O)(=O)O)cc(Nc2c3ccccc3nc3ccccc23)c1O` stands 30.7% (active); under `Cc1noc(NC(=O)c2cccc(C(F)(F)F)c2)c1Cl`, -5.6%.
Next, `COc1ccc(CCNC(=O)CSc2nnc(CNC(=O)c3ccccc3F)o2)cc1OC`: -6.3%; `Nc1cc(N)nc(SCC(=O)Nc2ccccc2)n1`: 17.4%; `c1ccc2c(c1)CCN(c1ncnc3c1[nH]c1ccccc13)C2`: 81.6%.
`C=CCn1c(Oc2cccc(C)c2)nc2c1c(=O)n(C)c(=O)n2C`: the inhibition was -2.9%.
Under `O=C1c2cccc3cccc(c23)C(=O)N1Cc1ccccc1` stands -16.9%.
Under `CCC(=O)c1c(OCc2ccccc2)ccc2c(C)cc(=O)oc12` stands 3.9%; under `Cc1cccc(COCC(CC(C)C)N2CCN(C(=O)c3ccc(C(F)(F)F)cc3)CCC2=O)c1` (stereo not given), -5.2%.
`CC1=CC(C)(C)N(C(=O)CN2C(=O)c3ccccc3C2=O)c2ccc(C)cc21`: the inhibition was 33.2% (active).
Under `COC(=O)c1ccc(NC(=O)CCN2C(=O)CSC2=O)cc1` stands -44.1%; under `O=C(Nc1ccc(N2CCN(C(=O)c3ccccc3)CC2)cc1)c1ccc2c(c1)OCCO2`, 31.2%; under `O=C(O)c1ccc(S(=O)(=O)NCC2CCCCC2)cc1`, -9.7%.
Next, `CN1CCN(S(=O)(=O)c2ccc(Sc3nnnn3-c3ccccc3)c([N+](=O)[O-])c2)CC1`: 93.5% (active).
Next, `CC1CN(CCOc2ccc([N+](=O)[O-])cc2)CC(C)O1` (stereo not given): -4.4%; `O=C(NCC(=O)N1CC(O)CC1C(=O)N1CC(O)CC1C(=O)OCc1ccccc1)OCc1ccccc1` (stereo not given): -13.7%.
`COc1ccc(N(Cc2ccccc2)C(=O)CSc2nnc(Cn3nnc4ccccc43)o2)cc1`: the inhibition is -12.4%.
Under `Cc1cccc(Nc2ncnc(N)c2[N+](=O)[O-])n1` stands 28.6%; under `O=C(CCl)Nc1ccccc1Sc1ccccc1`, 21.3%.
Next, `CC(=O)N(C(C)=O)c1ncnc2c1c(-c1ccc(Cl)cc1)nn2C(C)(C)C`: 71.2% (active).
Under `O=S(=O)(NCc1ccc(F)cc1)c1ccc(-n2cnnn2)cc1` stands -14.1%.
With `COc1cc(OC)c(OC)cc1/C=C1/Cc2ccccc2C1=O`, the inhibition is -5%.
Under `CC(c1ccon1)N(C)Cc1c(C(=O)N(C)Cc2ccccc2)nc2ccccn12` (stereo not given) stands -38.7%; under `COc1ccc(-n2cc(CNC3CCOCC3)c(-c3cccc(F)c3)n2)cc1`, 21.8%; under `COc1ccc(CNC(=O)CN(Cc2ccc(Cl)cc2)C(=O)c2csnn2)cc1`, -9%.
Next, `Cc1nn(-c2ccccc2)c2c1C(c1ccc(O)c(O)c1)N1C(=N2)C(Nc2ccccc2)=Nc2ccccc21` (stereo not given): -2.4%.
Next, `COC(=O)CCCCC1SCC2NC(=O)NC21O` (stereo not given): -2.5%; `CCOc1ccc(C(=O)COC(C)=O)cc1`: 3.9%.
On to `O=C(CSc1ncnc2[nH]ncc12)Nc1nc(-c2ccc(F)c(F)c2)cs1`, for which the inhibition is 46% (active).
